The text below walks through data of PubChem BioAssay (NCI).

Structures are written as SMILES. The panel holds about 83,000 compounds, 20% with a hit somewhere; the sample as a whole holds those more often.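 Percent growth is the endpoint: 0 to 100 indicates growth inhibition (40 means 60% inhibition), 0 means no net growth, and negative values indicate cell death.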 Values without a mark were called inactive. The source made the active and inactive calls. The calls were made as follows: active = growth percent below 10; inactive = the rest.

Holding throughout (test): NCI-60 one-dose screen, 48 h (100 = growth as untreated, 0 = no growth, -100 = all killed)
In one assay the test system is HCT-15 colon. The conditions noted are these: 10 µM unless noted.
The subject of a further assay is HT29 colon. The conditions noted are these: 10 µM unless noted.
The next assay concerns SNB-75 CNS. The conditions noted are these: 10 µM unless noted.
In the next assay the test system is U251 CNS. The conditions noted are these: 10 µM unless noted.
For another assay, the system named is PC-3 prostate. The conditions noted are these: 10 µM unless noted.
In another assay the test system is SK-MEL-5 melanoma. The conditions noted are these: 10 µM unless noted.
For a further assay, the system named is UACC-62 melanoma. The conditions noted are these: 10 µM unless noted.
A further assay concerns LOX IMVI melanoma. The conditions noted are these: 10 µM unless noted.
Another assay has as its system SK-MEL-28 melanoma. The conditions noted are these: 10 µM unless noted.
Another assay has as its system SK-MEL-2 melanoma. The conditions noted are these: 10 µM unless noted.
A further assay deals with SN12C renal. The conditions noted are these: 10 µM unless noted.
A further assay relates to UO-31 renal. The conditions noted are these: 10 µM unless noted.
Another assay has as its system ACHN renal. The conditions noted are these: 10 µM unless noted.
In the next assay the test system is CAKI-1 renal. The conditions noted are these: 10 µM unless noted.
In the next assay the test system is A498 renal. The conditions noted are these: 10 µM unless noted.
Another assay relates to SNB-19 CNS. The conditions noted are these: 10 µM unless noted.
A further assay relates to EKVX NSCLC. The conditions noted are these: 10 µM.
The subject of the next assay is TK-10 renal. The conditions noted are these: 10 µM unless noted.
A further assay deals with CCRF-CEM leukemia. The conditions noted are these: 10 µM.
For a further assay, the system named is MOLT-4 leukemia. The conditions noted are these: 10 µM unless noted.

With `CC(=O)Oc1cc2ccccc2cc1C(C)C`, the growth in the assay on HCT-15 colon is 99.1%; in the assay with HT29 colon, 114%; in the assay on SNB-75 CNS it was 92.3%; in the assay with U251 CNS, 112%; with PC-3 prostate it was 115%; with SK-MEL-5 melanoma, 101%. For the same compound, the growth was 116% in the assay on UACC-62 melanoma; 109% in the assay on LOX IMVI melanoma; 113% with SK-MEL-28 melanoma; 85.7% in the assay with SK-MEL-2 melanoma; 111% with SN12C renal; 88.7% in the assay on UO-31 renal. Moreover, the growth with ACHN renal was 97.4%; in the assay with CAKI-1 renal it was 106%; with A498 renal, 81%.

For the compound `O=C(Nc1ccccc1)Nc1ccc(Nc2ncnc3sc4c(c23)CCCC4)cc1`, the growth in the assay on HCT-15 colon is 110%; with HT29 colon, 96.2%; in the assay on SNB-75 CNS, 93.3%; with SNB-19 CNS, 95.9%; in the assay on PC-3 prostate it was 89.9%; with SK-MEL-5 melanoma, 97.3%. The growth in the assay on UACC-62 melanoma was 97.9%; with LOX IMVI melanoma it was 99.5%; in the assay with SK-MEL-28 melanoma it was 116%; with SK-MEL-2 melanoma it was 114%; in the assay on EKVX NSCLC, 102%; in the assay with SN12C renal, 99.3%. Also, the growth in the assay on UO-31 renal is 71.6%; in the assay with TK-10 renal, 124%; with ACHN renal, 101%; with CAKI-1 renal it was 100%; in the assay on A498 renal it was 83.4%; with CCRF-CEM leukemia, 92.4%. Also, the growth in the assay with MOLT-4 leukemia is 89.5%.

As to `N=C(N)c1ccc(-c2ccc(-c3ccc(Cl)cc3)s2)s1`, the growth in the assay with HCT-15 colon is -84.8% (active); in the assay with HT29 colon, -33.3% (active); in the assay with SNB-75 CNS it was -96.4% (active); in the assay with SNB-19 CNS, -81.8% (active); in the assay with SK-MEL-5 melanoma, 2.66% (active); in the assay with UACC-62 melanoma, -31.2% (active). In addition, the growth in the assay with LOX IMVI melanoma is -89.4% (active); with SK-MEL-28 melanoma, -87.8% (active); with SK-MEL-2 melanoma it was -29.6% (active); in the assay on EKVX NSCLC, -70.7% (active); in the assay with SN12C renal, -50% (active); with UO-31 renal, -87.5% (active). Further, the growth in the assay with TK-10 renal is -55.3% (active); with ACHN renal, -97% (active); in the assay with CAKI-1 renal, -11.6% (active); in the assay with CCRF-CEM leukemia it was -70.8% (active); in the assay on MOLT-4 leukemia it was -59.6% (active).

As to `CCC(C)[C@H](NC(=O)Nc1cc(C(F)(F)F)cc(C(F)(F)F)c1)C(=O)N[C@@H](Cc1cn(C)cn1)C(=O)OC` (some centres undefined), the growth with HCT-15 colon is -83.2% [100 µM] (active); in the assay with HT29 colon, -83.6% [100 µM] (active); in the assay with SNB-75 CNS, -100% [100 µM] (active); in the assay on SNB-19 CNS it was -98.5% [100 µM] (active); in the assay with U251 CNS, -98% [100 µM] (active); in the assay on SK-MEL-5 melanoma, -97.9% [100 µM] (active). Also, the growth is -98.8% [100 µM] (active) with UACC-62 melanoma; -81.2% [100 µM] (active) in the assay on LOX IMVI melanoma; -95.3% [100 µM] (active) in the assay on SK-MEL-28 melanoma; -82% [100 µM] (active) in the assay on SN12C renal; -95.3% [100 µM] (active) in the assay with UO-31 renal; -98.7% [100 µM] (active) in the assay with TK-10 renal. In addition, the growth in the assay on ACHN renal is -98.4% [100 µM] (active); with CAKI-1 renal, -99.6% [100 µM] (active); in the assay on A498 renal, -94.4% [100 µM] (active); in the assay on MOLT-4 leukemia, -54.9% [100 µM] (active).

On to `COc1cc(OC)c(NC(=O)n2ncc3cc(Nc4ncnc5ccccc45)ccc32)cc1Cl`, for which the growth was 93.8% in the assay on HCT-15 colon; 80.3% in the assay on HT29 colon; 118% in the assay on SNB-75 CNS; 90.6% with SNB-19 CNS; 97.5% with PC-3 prostate; 94.3% in the assay with SK-MEL-5 melanoma. Moreover, the growth in the assay with UACC-62 melanoma was 105%; in the assay with LOX IMVI melanoma, 102%; in the assay on SK-MEL-28 melanoma, 98.7%; in the assay with SK-MEL-2 melanoma, 102%; in the assay with EKVX NSCLC, 33%; with SN12C renal it was 95.6%. Further, the growth was 64.1% in the assay with UO-31 renal; 30.8% in the assay with TK-10 renal; 55.1% in the assay with ACHN renal; 53.6% with CAKI-1 renal; 54.2% with A498 renal; 102% in the assay with CCRF-CEM leukemia. For the same compound, the growth with MOLT-4 leukemia was 96.3%.

For `CC1(C)NC(=S)NC1=O`, the growth with HCT-15 colon is 102%; in the assay on HT29 colon, 105%; in the assay on SNB-75 CNS, 89.9%; in the assay on U251 CNS, 98.4%; in the assay with PC-3 prostate, 95.5%; in the assay with SK-MEL-5 melanoma, 101%. For the same compound, the growth in the assay on UACC-62 melanoma was 108%; in the assay on LOX IMVI melanoma, 97.5%; in the assay with SK-MEL-28 melanoma it was 110%; with SK-MEL-2 melanoma it was 129%; in the assay on SN12C renal it was 105%; with UO-31 renal, 90.6%. In addition, the growth in the assay on TK-10 renal was 112%; with ACHN renal, 109%; with CAKI-1 renal it was 97.8%; with CCRF-CEM leukemia it was 88.2%; with MOLT-4 leukemia, 90.8%.

Regarding `CN1NC(c2ccccc2)NN(C)C1=O`, the growth is 96.6% with HCT-15 colon; 107% with HT29 colon; 77.8% with SNB-75 CNS; 97.2% in the assay with SNB-19 CNS; 88.6% with PC-3 prostate; 97.8% in the assay on SK-MEL-5 melanoma. In addition, the growth with UACC-62 melanoma is 91.6%; in the assay on LOX IMVI melanoma, 92.5%; in the assay with SK-MEL-28 melanoma, 107%; in the assay with SK-MEL-2 melanoma, 110%; in the assay on SN12C renal, 98.4%; in the assay on UO-31 renal, 67.8%. The growth with TK-10 renal is 114%; in the assay on ACHN renal it was 95.1%; with CAKI-1 renal, 85.4%; with A498 renal, 119%.

In the case of `Cn1c2c(cc(S(=O)(=O)c3ccccc3)c1=O)CCc1c-2cnn1-c1ccc(Cl)cc1`, the growth in the assay with HCT-15 colon was 39.5%; with HT29 colon, 16.8%; in the assay with SNB-75 CNS, -54.3% (active); in the assay with U251 CNS, 20.7%; in the assay on PC-3 prostate, 28.8%; in the assay with SK-MEL-5 melanoma, 6.71% (active). Besides, the growth in the assay on UACC-62 melanoma is 35.4%; with LOX IMVI melanoma, 6.82% (active); with SK-MEL-28 melanoma, -36.7% (active); in the assay on SK-MEL-2 melanoma, -9.09% (active); in the assay on EKVX NSCLC, 5.95% (active); in the assay with UO-31 renal, -14.2% (active). Besides, the growth in the assay on TK-10 renal is 34.6%; in the assay with ACHN renal it was 6.4% (active); with CCRF-CEM leukemia, 98.2%; in the assay with MOLT-4 leukemia, 57.5%.

On to `N=C(N)c1ccc(-c2ccc(-c3ccc(F)cc3)s2)cc1`, for which the growth in the assay on HCT-15 colon was -92.8% (active); in the assay with HT29 colon it was -64.1% (active); in the assay with SNB-75 CNS, -99.2% (active); with SNB-19 CNS, -86.5% (active); in the assay on PC-3 prostate it was -94% (active); with SK-MEL-5 melanoma, -99% (active). The growth was -91.8% (active) with UACC-62 melanoma; -95.1% (active) in the assay with LOX IMVI melanoma; -85.9% (active) in the assay with SK-MEL-28 melanoma; -62.1% (active) in the assay on SK-MEL-2 melanoma; -91.4% (active) in the assay with EKVX NSCLC; -71.2% (active) in the assay on SN12C renal. Besides, the growth is -88.4% (active) in the assay with UO-31 renal; -79.9% (active) with TK-10 renal; -91.8% (active) in the assay on ACHN renal; -95.1% (active) in the assay with CAKI-1 renal; -87.8% (active) in the assay on A498 renal; -62% (active) in the assay with CCRF-CEM leukemia. Besides, the growth with MOLT-4 leukemia is -58.8% (active).
